# An excerpt weighted towards active compounds, which were near 11% of everything screened.
# HCV inh = HCV inhibition. Huh7.5.1 HCVcc-Cre infection, luciferase reporter, 44 h. Potency, µM (series often up to 41.8 µM), inactives show top-dose activity change, negative = inhibition, hits mostly inhibitors. hit rate 3.4% among 340,000. AID 651820
#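 After 44 h co-culture of compound, cells and HCVcc-Cre (~0.5 moi), substrate is added for 15 min at room temperature and luciferase measured over 15 sec. Cells were seeded at 1,000/well and pre-cultured 4 h.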
# Pf growth 48h = inhibits P. falciparum growth in the first generation, 48 h; P. falciparum luciferase growth in erythrocytes, 48 h; Potency, µM (top dose mostly 28.7 µM), for inactives: top-dose activity change, negative = inhibition, most hits filed as inhibitors; hit rate 5.9% among 310,000; AID 504832
#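 Firefly luciferase activity from engineered P. falciparum reports growth; inhibitors lower the luminescent signal. Cultures contained 2% hematocrit erythrocytes at 0.1% final parasitemia.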
# AMA1 RON2 block = disrupts binding of P. falciparum AMA1 to RON2. AlphaScreen AMA1-biotinylated RON2 peptide binding. AID 720542. Potency, µM (highest dose often 58.2 µM), for inactives: at the highest dose activity change, negative = inhibition, most hits filed as inhibitors. hit rate 0.2% among 360,000;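 further: 0% = vehicle wells and -100% = peptide control; nearly all actives have a fitted effect of over 45% in size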
#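 AMA1 (3D7) with his tag at 25 nM final met compounds first, then biotinylated RON2 peptide at 25 nM; detection used donor plus acceptor beads, 10 µg/mL apiece, read by AlphaScreen after 30 min at room temperature.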
# Pf growth 96h = P. falciparum growth inhibition at 96 hours; hit rate 6.9% among 320,000; P. falciparum luciferase reporter growth, 96 h; AID 504834; Potency, µM (titrated, usually from 28.7 µM), without a hit: top-dose activity change, negative = inhibition, most hits filed as inhibitors
#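 Erythrocytes infected with luciferase-expressing P. falciparum were dispensed at 2% hematocrit and 0.05% parasitemia (final), then incubated with compounds 96 hours at 37 C in 5% CO2. Luminescence after detection reagent addition reported growth.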
# * marks the source's active call; other numbers are inactive results; ? = inconclusive; . = no result shown; [ ] = another dose, or the depositor's remark. The call rests on the fitted dose curve; in most records, active means well fitted curve in the direction sought with a large enough effect; inconclusive means small, poorly fitted or top-dose-only effect, or another doubt; inactive means no such curve, though single readings can be large; an effect the other way counts as inactive or inconclusive. Unless noted, on the % scale 0 is the no-effect control and ±100 the full control effect; potency means the concentration at half of the fitted maximal effect.
SMILES,HCV inh,Pf growth 48h,AMA1 RON2 block,Pf growth 96h
Cc1ccc(OCCN2CCN(c3nc(NCc4ccco4)c4ccccc4n3)CC2)cc1,11µM*,?,-19%,3%
Cc1ccc(Cl)cc1NC(=O)COC(=O)c1ccccc1O,11%,-18%,2%,12%
C=CCOc1cccn2c(N(C=O)Cc3ccc(OC)cc3)c(CC)nc12,.,.,-2%,.
CCSC1=C(C#N)C(c2cccs2)C(C(=O)OC)=C(C)N1 (stereo unspecified),-15%,.,22%,-39%
O=C(CN1CCN(c2ccccn2)CC1)Nc1ccc([N+](=O)[O-])cc1C(=O)Nc1ccccc1F,11µM*,?,8%,5%
COc1ccccc1N(C)S(=O)(=O)c1ccc(C(=O)NC(C)c2ccccc2)cc1 (stereo unspecified),?,?,3%,?
O=C(COC(=O)c1ccccc1)Nc1cc(Cl)ccc1Oc1ccccc1,-12%,13%,10%,?
COc1cc(CN2CCN(C(=O)c3ccc(-c4ccccc4)cc3)CC2)cc(OC)c1OC,?,14%,?,-4%
CCN(CC)CCNC(=O)c1ccc(NC(=O)c2ccc3c(c2)CCC3)cc1,11µM*,5.2µM*,4%,3.7µM*
COc1ccccc1N1CCN(C(=O)c2ccc3c(c2)CCN3S(=O)(=O)c2ccccc2)CC1,13µM*,8.3µM*,-1%,?
Cc1ccc(C(=O)N/N=C\c2ccc([N+](=O)[O-])o2)cn1,?,3.7µM*,9%,1.9µM*
COc1ccc(C(=O)Nc2cc(C(F)(F)F)ccc2Cl)cc1OC,?,-2%,4%,19%
N=c1oc2ccc3ccccc3c2cc1-c1nnc2n1CCCCC2,4%,41%,3%,9.3µM*
COC(=O)[C@H](Cc1ccccc1)NC(=O)Cn1ccc(NC(=O)OCc2ccccc2)nc1=O,4%,11%,-11%,28%
CC(Oc1cccc(Cl)c1)C(=O)Nc1nc(-c2ccccn2)cs1 (stereo unspecified),6.3µM*,2.6µM*,4%,2.6µM*
COCC(C)N1CCC(Oc2ccc(C(=O)NCc3ccccn3)cc2)CC1 (stereo unspecified),4%,11%,24%,12µM*
O=C1/C(=C/c2cccnc2)Sc2ccccc21,10%,?,-11%,7.4µM*
CC(C)C(C)(C#N)NC(=O)CSc1nnc(-c2ccncc2)n1Cc1ccccc1 (stereo unspecified),21%,?,69%,3.7µM*
Cc1ccc(CN(C)C(=O)c2ccccc2NC(=O)c2ccccc2)o1,-3%,?,10%,?
CCc1cc(=O)oc2c3c(cc(OCC(=O)NCCCOC)c12)OC(C)(C)CC3,?,0%,0%,0%
Cc1ccc(S(=O)(=O)n2ccc(=O)[nH]2)cc1,10%,60%,1%,0%
COc1ccc(OC)c(/C=C/C(=O)N2CCN(S(=O)(=O)c3ccc(C)cc3C)CC2)c1,?,12µM*,24%[11.6 µM],13µM*
CCOc1ccc(N(C)S(=O)(=O)c2ccc(C)c(C(=O)NCc3ccccc3OC)c2)cc1,?,12µM*,-5%,9.3µM*
CN(Cc1ccc(Cl)cc1Cl)C(=O)c1cccc(S(=O)(=O)NCc2ccccc2)c1,-25%,.,2%[11.6 µM],.
Cc1ccc(N(CC(=O)NC2CCCCC2)C(=O)c2ccc(C)s2)cc1,?,-19%,-4%,?
SMILES,HCV inh,Pf growth 48h,AMA1 RON2 block,Pf growth 96h
O=C(CSC(=S)N1CCOCC1)Nc1nc(=O)c2ccccc2s1,11%,21%,.,42%
COc1cccc(CN(C)C(=O)c2csc3c2CCCC3)c1OC,14%,-25%,13%,?
Cc1cccc(Cn2c(CN3CCN(Cc4ccccc4)CC3)nc3c2c(=O)[nH]c(=O)n3C)c1,10µM*,6.6µM*,-4%,1.9µM*
NC(=O)CC(NC(=O)Cc1ccc(Cl)cc1)c1ccc(NCc2ccccc2)c([N+](=O)[O-])c1 (stereo unspecified),-4%,?,-1%,-1%
Cc1cccc(-c2cc3nc4c(c(N5CCC6(CC5)OCCO6)n3n2)CCCC4)c1,10µM*,.,-1%,.
CC1=C(C(=O)OCc2ccccc2)C(c2cccc(Br)c2)NC(=O)N1 (stereo unspecified),-18%,?,-1%,-7%
CCOC(=O)c1c(-c2ccc(C)o2)csc1NC(=O)COC(=O)c1ccc(NC(N)=O)cc1,?,8.3µM*,-19%,.
O=C(NC1CCCCC1)C(c1cccnc1)N(C(=O)CCl)c1ccc(F)cc1 (stereo unspecified),1.1µM*,?,9%,-1%
Cc1ccc(C(=O)N2CCN(c3ncnc4c(-c5ccccc5)nsc34)CC2)cc1,.,21%,.,1.5µM*
Cc1nn(-c2ccccc2)c2sc(C(=O)N3CCCCC3)cc12,?,46%,-4%,2%
COc1ccc(-c2cn3cccnc3n2)cc1NC(=O)C1CC1,?,25%,2%,9.3µM*
Cc1c(-c2cccc(Cl)c2)nc2ccccc2c1C(=O)OCC(=O)Nc1ccc2c(c1)OCO2,?,?,-23%,2.1µM*
Cc1ccn2cc(-c3ccc(NS(=O)(=O)c4ccccc4)cc3)nc2c1,11µM*,13µM*,-12%,-14%
CC(C)N(C)c1ncnc2c1ncn2[C@H]1CN(Cc2ccc3c(c2)OCO3)C[C@@H](CO)O1,.,.,51%,.
Cc1ccc(O)c(C=Nc2cc(C)ccc2O)c1,-5%,?,16%,?
O=C(NCCc1ccccc1)C1CCN(S(=O)(=O)c2cccc3nonc23)CC1,9%,.,3%,39%
Cc1csc2nc(O)c(C(=O)NCCC3=CCCCC3)c(=O)n12,-2%,10µM*,41%,?
COc1ccc(C(c2nnnn2Cc2cccs2)N2CCN(c3ccccc3F)CC2)cc1OC (stereo unspecified),14%,2.3µM*,-16%,.
CCC(c1nnnn1Cc1ccc(OC)cc1)N(CCCO)Cc1cc2cc3c(cc2[nH]c1=O)OCO3 (stereo unspecified),8%,?,-8%,.
CCCCNC(=O)c1[nH]c(C2CCNCC2)nc1-c1cccc(C(F)(F)F)c1,.,.,-10%,.
CCCN1C(=O)c2ccccc2NC1c1ccc(OC)c(CSc2ccccn2)c1 (stereo unspecified),?,?,5%,10µM*
CCOC(=O)COc1ccc2c(c1)c(C(=O)OCC)c(C)n2CC,9%,1%,3%,32%
N#Cc1ccccc1Cn1cc(/C=N/Nc2ccc([N+](=O)[O-])cn2)c2ccccc21,2.5µM*,?,-6%,5.2µM*
O=C(COC(=O)c1ccccc1NCCO)Nc1cccc(S(=O)(=O)NC2=NCCCCC2)c1,-5%,-6%,9%,?
CC1=NN(C(=O)Cc2ccc([N+](=O)[O-])cc2)C(O)(c2ccccc2)C1 (stereo unspecified),10%,-23%,18%,.
O=C(NCCc1c[nH]c2ccccc12)/C(=C\c1cccs1)NC(=O)c1ccccc1,-18%,?,-15%,15µM*
COc1cc(C(=O)N[C@H](C(=O)NC(C)C23CC4CC(CC(C4)C2)C3)C(C)C)cc(OC)c1OC (stereo partly specified),11%,.,-5%,?
CCc1cc(C(=O)NC2CCCN(Cc3ccccc3F)C2)n(C)n1 (stereo unspecified),8.9µM*,3%,-4%,?

# Screening data deposited in PubChem BioAssay by National Center for Advancing Translational Sciences (NCATS).
